Consider 40 molecules from PubChem BioAssay (Tox21).

Each structure is given as a SMILES string. Values without a mark were called inactive. Where a call stands in place of a potency, no number is given. The source made the active and inactive calls. The call rests on the fitted dose curve.
Potency means the concentration at half of the fitted maximal effect.

Gonadotropin-releasing hormone receptor (Homo sapiens), sequence (P30968 whole entry, looked up): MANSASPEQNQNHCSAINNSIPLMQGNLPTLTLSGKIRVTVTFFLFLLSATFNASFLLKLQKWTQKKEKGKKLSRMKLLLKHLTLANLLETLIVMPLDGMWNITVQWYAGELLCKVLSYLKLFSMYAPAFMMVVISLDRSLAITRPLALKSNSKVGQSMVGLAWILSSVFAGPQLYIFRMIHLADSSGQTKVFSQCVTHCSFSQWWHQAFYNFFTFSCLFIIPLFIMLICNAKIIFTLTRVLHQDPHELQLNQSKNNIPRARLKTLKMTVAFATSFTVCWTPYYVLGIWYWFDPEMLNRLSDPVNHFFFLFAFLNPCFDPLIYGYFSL

The test has as its target Gonadotropin-releasing hormone receptor (Homo sapiens) (UniProt P30968). The test is described as follows: Human gonadotropin-releasing hormone receptor (GnRHR) small molecule agonists, calcium flux assay in GnRHR-HEK293 cells (AID 1920063). Further: nearly all actives have a fitted effect of over 35% in size. As to conditions: calcium flux fluorescence, agonist mode; series mostly up to 57.6 µM. The source says:
National Center for Advancing Translational Sciences [NCATS]
Division of Preclinical Innovation [DPI]
U.S. Environmental Protection Agency [EPA]
National Institutes of Environmental Health Sciences [NIEHS]
National Toxicology Program [NTP]
U.S. Food and Drug Administration [FDA]
Gonadotropin-releasing hormone receptor (GnRHR) is a G-protein-coupled receptor (GPCR) and acts (through phospholipase C) to increase intracellular inositol trisphosphate and then release intracellular calcium stores. Cell-based GnRHR-Hek293 calcium influx assay is using HEK293 cells that have been genetically engineered to express the human GnRHR, which activity can be measured by calcium signaling. A compound/drug can activate (agonist) GnRHR that can be monitored by levels of intracellular calcium.
GnRHR-HEK293 cells developed by Codex Corp contain human GnRHR reporter gene, which was stably integrated into HEK 293 cells. The compound activation can be detected by fluorescence intensity via calcium flux assay. This cell line has been used to screen the Tox21 10K compound library to identify GnRHR agonists.
GnRHR-Hek293 cells were dispensed at 1500cells/4uL/well in 1536-well black wall/clear bottom plates using a multidrop dispenser. After the assay plates were incubated at a 37 C/5% CO2 incubator for 18 hours, 4 uL of Calcium Dye Solution was added to each well. The plates were incubated at 37 C for 1 hour. For agonist mode, 23 nL of compounds dissolved in DMSO, positive controls or DMSO only was transferred to the assay plate by a pin tool station. The fluorescence intensity in the plates was measured using FDSS 7000EX kinetic plate reader with a filter set of Ex/Em=480/540 for 3 min at 1 sec intervals. Each test compound was measured at 15 concentrations and in triplicates.
`Cc1cc(=O)oc2cc(N(C)C)ccc12`: the Potency entry is “inactive”.
The same measure, in the same setting: with `C[C@H](CS)C(=O)N1CCC[C@H]1C(=O)O` the entry was “inactive”; with `C[C@@H]1C[C@H]2[C@@H]3C[C@H](F)C4=CC(=O)C(Cl)=C[C@]4(C)[C@@]3(F)[C@@H](O)C[C@]2(C)[C@@]1(O)C(=O)CO`, “inactive”; with `O=[N+]([O-])c1ccc2ncccc2c1`, “inactive”.
Same read-out and setting: the entry for `CC(O)C#CC(C)O` (stereo not given) is “inactive”; for `Clc1ccccc1CN1CCc2sccc2C1` it is “inactive”; for `Cc1ccccc1OCC(=O)O` it is “inactive”.
On the same count and under the same terms, with `Cc1nc2ccc(CN(C)c3ccc(C(=O)N[C@@H](CCC(=O)O)C(=O)O)s3)cc2c(=O)[nH]1` the entry was “inactive”; with `CC1=C(CC(=O)O)c2cc(F)ccc2/C1=C\c1ccc(S(C)(=O)=O)cc1`, “inactive”; with `CN(C)c1ccc(O)c2c1C[C@H]1C[C@H]3[C@H](N(C)C)C(=O)C(C(N)=O)=C(O)[C@@]3(O)C(=O)C1=C2O`, “inactive”.
`C[C@]12CC[C@@H]3c4ccc(O)cc4CC[C@H]3[C@@H]1CC[C@@H]2OC(=O)CCC1CCCC1`: the Potency result was “inactive”.
In the case of `CC(C)(C)OC(=O)c1ccc(O)cc1`, the Potency entry is “inactive”.
Same read-out and setting: with `CN(CCCN1c2ccccc2CCc2ccccc21)CC(=O)c1ccc(Cl)cc1` the entry was “inactive”; with `Cc1cnc(C(=O)NCCc2ccc(S(=O)(=O)NC(=O)NC3CCCCC3)cc2)cn1`, “inactive”.
Still for that read-out and setting: the entry for `OC(C#CCN1CCCC1)(c1ccccc1)c1ccccc1` is “inactive”; for `CC(C)(C(=O)O)c1ccc(C(O)CCCN2CCC(C(O)(c3ccccc3)c3ccccc3)CC2)cc1` (stereo not given) it is “inactive”; for `COC(=O)CCCCCCCC(=O)OC` it is “inactive”.
The same measure, in the same setting: the entry for `Cc1cc(C)c(N)cc1C` is “inactive”.
For the molecule `C=C(C)C(=O)OCCCCCCCCCC`, the Potency entry is “inactive”.
The same measure, in the same setting: the entry for `C=C(C)C(=O)OCCOCCOCCOCCOC(=O)C(=C)C` is “inactive”; for `C[C@@H](N)C(=O)O` it is “inactive”; for `CN(C)C(=O)NC1(c2ccccc2)CCN(CC[C@@]2(c3ccc(F)c(F)c3)CN(C(=O)c3ccccc3)CCO2)CC1` it is “inactive”.
On the same count and under the same terms, with `O=C(OCC(COC(=O)c1cccnc1)(COC(=O)c1cccnc1)COC(=O)c1cccnc1)c1cccnc1` the entry was “inactive”.
The same measure, in the same setting: the entry for `NCc1ccccc1` is “inactive”.
On to `NS(=O)(=O)c1cc2c(cc1Cl)NC(CSCc1ccccc1)=NS2(=O)=O`, for which the Potency result was “inactive”.
The same measure, in the same setting: with `Cc1ccc(NC=O)c(C)c1` the entry was “inactive”; with `CC[N+](CC)(CC)CCOC(=O)C(C1CCCC1)C1CCCC1`, “inactive”.
For `Cn1ccc2cc3c(cc21)CCN3C(=O)Nc1cccnc1`, the activity change was -0.165% [at 11.8 µM, stronger effect = higher value].
For `CC1(C)CCC[C@]2(C)[C@H]3CC(=O)O[C@]3(C)CC[C@@H]12`, the Potency result is “inactive”.
Same read-out and setting: the entry for `CSc1ccc(C=O)cc1` is “inactive”; for `C/C=C1\C(=O)C[C@H]2[C@@H]3CCC4=CC(=O)CC[C@]4(C)[C@H]3CC[C@]12C` it is “inactive”; for `O=C(O)/C=C/c1ccc(O)c(O)c1` it is “inactive”.
Same read-out and setting: with `CN(C)c1ccc(C=O)cc1` the entry was “inactive”.
On the same count and under the same terms, the entry for `CCCCCCCCCCCCCCCCCC[N+](C)(C)Cc1ccccc1` is “inactive”; for `O=C(NCC(O)CO)c1c(I)c(C(=O)NCC(O)CO)c(I)c(N(CCO)C(=O)CO)c1I` (stereo not given) it is “inactive”.
On to `CCCCCCCCOC(=O)c1cc(O)c(O)c(O)c1`, for which the Potency is 34.7 µM (active).
The same measure, in the same setting: the entry for `O=P(c1ccccc1)(c1ccccc1)c1ccccc1` is “inactive”; for `CC1(C)C(=O)NC(=O)N1CO` it is “inactive”; for `CC(=O)OC(C)C[N+](C)(C)C` (stereo not given) it is 1.07 µM (active).
Still for that read-out and setting: the entry for `OC(CCN1CCCCC1)(c1ccccc1)C1CCCCC1` (stereo not given) is “inactive”.
